# In article PMC7862700, “An all-to-all approach to the identification of sequence-specific readers for epigenetic DNA modifications on cytosine”:
# What was measured:
# Assay in all cases: DAPPL (digital affinity profiling via proximity ligation, sequencing); 10 mM Tris-HCl pH 7.5, 50 mM NaCl, 1 mM DTT, 4% glycerol, room temperature, 30 min; GST-TFs on glutathione beads, 16-mer random dsDNA library, 0.1% formaldehyde crosslink after washing; high values mean tight binding
# FLI1 = target: T1, FLI1 (Homo sapiens, UniProt Q01543 1-452); settings: protein: recombinant; tags: N-terminal GST; dsDNA, one strand shown
# T1 sequence: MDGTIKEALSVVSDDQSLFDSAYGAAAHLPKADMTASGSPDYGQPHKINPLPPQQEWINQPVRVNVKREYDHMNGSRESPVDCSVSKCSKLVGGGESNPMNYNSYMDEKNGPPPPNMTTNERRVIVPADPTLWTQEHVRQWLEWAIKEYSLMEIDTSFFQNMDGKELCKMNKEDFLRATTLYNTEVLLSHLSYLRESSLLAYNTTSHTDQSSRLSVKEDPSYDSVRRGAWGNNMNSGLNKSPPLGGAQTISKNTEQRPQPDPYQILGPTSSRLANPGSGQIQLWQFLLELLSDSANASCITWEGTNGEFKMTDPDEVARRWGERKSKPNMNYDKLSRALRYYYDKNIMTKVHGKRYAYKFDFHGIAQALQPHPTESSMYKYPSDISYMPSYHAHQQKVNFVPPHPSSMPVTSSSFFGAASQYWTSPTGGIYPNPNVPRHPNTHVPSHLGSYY
# In short: (§1)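 Human transcription factors were made in yeast as GST fusions, captured on glutathione beads and barcoded with DNA. With a tag-only sample included, the pool was incubated with 200 nmole of a random double-stranded 16-mer DNA library in Tris/NaCl/DTT/glycerol buffer at room temperature for 30 min, then crosslinked with 0.1% formaldehyde after washing, ligated by proximity, amplified and sequenced. For binding signal, each hexamer's read frequency for a factor is divided by its frequency for the tag-only sample.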
# ELK1 = target: T2, ELK1 (Homo sapiens, UniProt P19419 1-428); settings: protein: recombinant; tags: N-terminal GST; dsDNA, one strand shown
# T2 sequence: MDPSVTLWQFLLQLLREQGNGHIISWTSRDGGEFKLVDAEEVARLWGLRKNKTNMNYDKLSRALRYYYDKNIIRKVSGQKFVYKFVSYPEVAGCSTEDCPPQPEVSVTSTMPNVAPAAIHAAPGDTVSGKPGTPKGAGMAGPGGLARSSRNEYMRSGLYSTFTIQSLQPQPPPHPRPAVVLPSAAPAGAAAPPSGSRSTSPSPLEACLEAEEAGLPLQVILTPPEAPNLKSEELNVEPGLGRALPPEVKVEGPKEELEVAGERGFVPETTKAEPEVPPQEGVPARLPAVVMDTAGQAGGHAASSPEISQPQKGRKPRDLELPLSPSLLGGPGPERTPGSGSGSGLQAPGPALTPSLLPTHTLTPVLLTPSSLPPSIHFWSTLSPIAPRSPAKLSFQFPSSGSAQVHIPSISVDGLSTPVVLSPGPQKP
# In short: as §1
# GABPA = target: T3, GABPA (Homo sapiens, UniProt Q06546 1-454); settings: protein: recombinant; tags: N-terminal GST; dsDNA, one strand shown
# T3 sequence: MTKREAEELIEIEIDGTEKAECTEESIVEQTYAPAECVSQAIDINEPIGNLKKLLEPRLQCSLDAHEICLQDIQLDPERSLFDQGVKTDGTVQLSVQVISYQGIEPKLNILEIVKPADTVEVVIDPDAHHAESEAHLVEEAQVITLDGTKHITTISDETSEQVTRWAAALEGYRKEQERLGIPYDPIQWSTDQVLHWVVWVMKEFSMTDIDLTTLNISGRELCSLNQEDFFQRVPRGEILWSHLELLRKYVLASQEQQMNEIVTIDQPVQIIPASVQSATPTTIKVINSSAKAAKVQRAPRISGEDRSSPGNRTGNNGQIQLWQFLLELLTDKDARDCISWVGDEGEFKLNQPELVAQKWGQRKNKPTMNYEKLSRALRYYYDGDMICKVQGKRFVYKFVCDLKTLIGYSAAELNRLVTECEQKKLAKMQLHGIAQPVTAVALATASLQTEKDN
# In short: as §1
# ERG = target: T4, ERG (Homo sapiens, UniProt P11308 1-479); settings: protein: recombinant; tags: N-terminal GST; dsDNA, one strand shown
# T4 sequence: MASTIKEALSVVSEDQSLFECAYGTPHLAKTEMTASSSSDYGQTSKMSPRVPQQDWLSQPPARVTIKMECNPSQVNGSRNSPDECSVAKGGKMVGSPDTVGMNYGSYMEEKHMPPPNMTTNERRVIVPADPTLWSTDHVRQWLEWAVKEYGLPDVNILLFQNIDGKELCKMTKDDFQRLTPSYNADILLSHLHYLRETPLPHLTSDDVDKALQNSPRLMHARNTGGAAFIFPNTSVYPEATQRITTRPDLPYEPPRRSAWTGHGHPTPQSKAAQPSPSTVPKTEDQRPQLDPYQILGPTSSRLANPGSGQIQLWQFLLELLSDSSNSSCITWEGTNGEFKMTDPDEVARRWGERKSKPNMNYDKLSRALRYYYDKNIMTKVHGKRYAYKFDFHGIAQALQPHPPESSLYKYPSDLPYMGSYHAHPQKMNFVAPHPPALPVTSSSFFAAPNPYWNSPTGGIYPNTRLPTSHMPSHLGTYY
# In short: as §1
# ELF1 = ELF1 (Homo sapiens, UniProt P32519 1-619); settings: protein: recombinant; tags: N-terminal GST; dsDNA, one strand shown
# Chain of ELF1 (P32519 whole entry): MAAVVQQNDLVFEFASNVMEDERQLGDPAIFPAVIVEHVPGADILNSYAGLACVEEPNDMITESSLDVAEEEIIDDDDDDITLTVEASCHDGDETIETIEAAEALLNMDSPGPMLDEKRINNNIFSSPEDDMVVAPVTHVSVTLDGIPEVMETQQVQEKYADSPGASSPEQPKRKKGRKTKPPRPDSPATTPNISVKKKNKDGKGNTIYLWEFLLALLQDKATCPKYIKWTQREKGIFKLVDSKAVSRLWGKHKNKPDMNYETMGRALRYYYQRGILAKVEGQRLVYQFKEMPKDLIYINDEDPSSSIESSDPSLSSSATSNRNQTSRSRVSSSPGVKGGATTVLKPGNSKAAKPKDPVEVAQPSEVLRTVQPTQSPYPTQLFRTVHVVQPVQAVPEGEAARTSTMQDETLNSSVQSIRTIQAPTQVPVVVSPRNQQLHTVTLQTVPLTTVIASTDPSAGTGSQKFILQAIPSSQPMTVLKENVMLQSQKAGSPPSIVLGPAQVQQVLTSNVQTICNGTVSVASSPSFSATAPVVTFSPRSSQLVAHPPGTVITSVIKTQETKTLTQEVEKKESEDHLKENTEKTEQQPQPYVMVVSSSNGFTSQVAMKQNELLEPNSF
# In short: as §1
# EHF = target: T5, EHF (Homo sapiens, UniProt Q9NZC4 1-300); settings: protein: recombinant; tags: N-terminal GST; dsDNA, one strand shown
# T5 sequence: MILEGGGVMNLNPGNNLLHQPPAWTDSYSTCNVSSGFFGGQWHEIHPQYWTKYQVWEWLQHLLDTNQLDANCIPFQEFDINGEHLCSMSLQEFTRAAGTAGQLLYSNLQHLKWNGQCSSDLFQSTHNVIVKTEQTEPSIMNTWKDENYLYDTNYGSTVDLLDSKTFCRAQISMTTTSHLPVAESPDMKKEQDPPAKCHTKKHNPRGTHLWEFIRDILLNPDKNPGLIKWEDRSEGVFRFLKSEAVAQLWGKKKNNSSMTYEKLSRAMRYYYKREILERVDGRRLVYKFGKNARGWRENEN
# In short: as §1
# SPI1 = SPI1 (Homo sapiens, UniProt P17947 1-270); settings: protein: recombinant; tags: N-terminal GST; dsDNA, one strand shown
# In short: as §1
# SPIB = SPIB (Homo sapiens, UniProt Q01892 1-262); settings: protein: recombinant; tags: N-terminal GST; dsDNA, one strand shown
# Chain of SPIB (Q01892 whole entry): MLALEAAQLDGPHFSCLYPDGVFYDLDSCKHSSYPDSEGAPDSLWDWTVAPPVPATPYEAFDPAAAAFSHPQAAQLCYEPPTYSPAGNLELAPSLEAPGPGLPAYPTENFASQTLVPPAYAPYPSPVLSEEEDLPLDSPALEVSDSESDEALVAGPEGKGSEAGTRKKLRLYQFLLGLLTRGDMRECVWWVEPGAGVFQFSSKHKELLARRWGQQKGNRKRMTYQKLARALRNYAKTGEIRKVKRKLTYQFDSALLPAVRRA
# In short: as §1
# ELK3 = target: T6, ELK3 (Homo sapiens, UniProt P41970 1-407); settings: protein: recombinant; tags: N-terminal GST; dsDNA, one strand shown
# T6 sequence: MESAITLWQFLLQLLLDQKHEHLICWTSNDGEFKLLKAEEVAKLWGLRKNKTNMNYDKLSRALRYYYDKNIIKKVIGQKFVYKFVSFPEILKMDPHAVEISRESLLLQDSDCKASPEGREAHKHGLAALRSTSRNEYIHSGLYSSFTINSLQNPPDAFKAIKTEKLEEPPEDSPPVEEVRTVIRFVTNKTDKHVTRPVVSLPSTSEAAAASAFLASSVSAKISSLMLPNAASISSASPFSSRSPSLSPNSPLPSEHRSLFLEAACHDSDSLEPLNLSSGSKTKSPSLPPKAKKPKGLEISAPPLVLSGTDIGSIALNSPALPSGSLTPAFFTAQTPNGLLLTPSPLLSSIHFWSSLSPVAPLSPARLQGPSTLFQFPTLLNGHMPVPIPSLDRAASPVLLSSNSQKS
# In short: as §1
# FEV = target: T7, FEV (Homo sapiens, UniProt Q99581 1-238); settings: protein: recombinant; tags: N-terminal GST; dsDNA, one strand shown
# T7 sequence: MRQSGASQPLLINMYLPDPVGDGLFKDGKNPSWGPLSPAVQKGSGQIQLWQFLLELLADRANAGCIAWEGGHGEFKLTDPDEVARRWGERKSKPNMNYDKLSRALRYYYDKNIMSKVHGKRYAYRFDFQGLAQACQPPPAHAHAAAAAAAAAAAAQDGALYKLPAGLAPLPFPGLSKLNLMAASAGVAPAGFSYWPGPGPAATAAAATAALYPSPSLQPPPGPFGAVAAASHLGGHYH
# In short: as §1
# ETV5 = ETV5 (Homo sapiens, UniProt P41161 1-510); settings: protein: recombinant; tags: N-terminal GST; dsDNA, one strand shown
# Chain of ETV5 (P41161 whole entry): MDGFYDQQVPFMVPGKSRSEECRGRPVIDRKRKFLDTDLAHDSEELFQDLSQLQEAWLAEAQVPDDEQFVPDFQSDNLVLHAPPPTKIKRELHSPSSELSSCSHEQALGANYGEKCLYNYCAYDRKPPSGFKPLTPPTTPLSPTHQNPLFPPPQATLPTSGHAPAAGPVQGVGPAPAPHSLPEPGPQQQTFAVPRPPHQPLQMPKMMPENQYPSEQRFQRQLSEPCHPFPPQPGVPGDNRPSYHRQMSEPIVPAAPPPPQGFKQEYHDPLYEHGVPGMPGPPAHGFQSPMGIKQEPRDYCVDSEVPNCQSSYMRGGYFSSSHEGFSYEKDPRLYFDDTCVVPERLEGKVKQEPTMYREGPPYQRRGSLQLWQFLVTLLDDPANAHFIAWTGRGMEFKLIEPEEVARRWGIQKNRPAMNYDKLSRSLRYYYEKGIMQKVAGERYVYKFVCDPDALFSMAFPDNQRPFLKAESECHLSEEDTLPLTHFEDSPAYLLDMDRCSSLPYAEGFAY
# In short: as §1
# HSF1 = HSF1 (Homo sapiens, UniProt Q00613 1-529); settings: protein: recombinant; tags: N-terminal GST; chain copies: 3; dsDNA, one strand shown
# Chain of HSF1 (Q00613 whole entry): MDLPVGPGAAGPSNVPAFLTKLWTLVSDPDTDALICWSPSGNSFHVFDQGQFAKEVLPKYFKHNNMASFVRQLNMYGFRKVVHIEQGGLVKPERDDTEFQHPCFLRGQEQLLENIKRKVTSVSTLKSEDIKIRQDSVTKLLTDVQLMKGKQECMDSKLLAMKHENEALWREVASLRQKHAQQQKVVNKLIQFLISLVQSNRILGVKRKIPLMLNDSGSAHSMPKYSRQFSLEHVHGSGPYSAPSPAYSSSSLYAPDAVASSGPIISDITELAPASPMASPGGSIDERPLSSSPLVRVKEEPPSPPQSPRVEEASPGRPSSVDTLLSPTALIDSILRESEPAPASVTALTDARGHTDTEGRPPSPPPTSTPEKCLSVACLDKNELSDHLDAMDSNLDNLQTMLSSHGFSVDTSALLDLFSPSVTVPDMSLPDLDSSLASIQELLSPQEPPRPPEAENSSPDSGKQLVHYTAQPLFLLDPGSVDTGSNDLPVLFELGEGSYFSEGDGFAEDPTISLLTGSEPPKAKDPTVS
# In short: as §1
# SPIC = target: T8, SPIC (Homo sapiens, UniProt Q8N5J4 1-248); settings: protein: recombinant; tags: N-terminal GST; dsDNA, one strand shown
# T8 sequence: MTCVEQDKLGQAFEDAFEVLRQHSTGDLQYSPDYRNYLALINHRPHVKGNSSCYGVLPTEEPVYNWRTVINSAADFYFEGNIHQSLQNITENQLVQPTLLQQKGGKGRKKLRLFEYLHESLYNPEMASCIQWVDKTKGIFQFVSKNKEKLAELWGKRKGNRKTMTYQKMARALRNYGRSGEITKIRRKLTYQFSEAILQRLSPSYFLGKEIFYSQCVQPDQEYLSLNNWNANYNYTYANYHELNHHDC
# In short: as §1
# ELF4 = ELF4 (Homo sapiens, UniProt Q99607 1-663); settings: protein: recombinant; tags: N-terminal GST; dsDNA, one strand shown
# Chain of ELF4 (Q99607 whole entry): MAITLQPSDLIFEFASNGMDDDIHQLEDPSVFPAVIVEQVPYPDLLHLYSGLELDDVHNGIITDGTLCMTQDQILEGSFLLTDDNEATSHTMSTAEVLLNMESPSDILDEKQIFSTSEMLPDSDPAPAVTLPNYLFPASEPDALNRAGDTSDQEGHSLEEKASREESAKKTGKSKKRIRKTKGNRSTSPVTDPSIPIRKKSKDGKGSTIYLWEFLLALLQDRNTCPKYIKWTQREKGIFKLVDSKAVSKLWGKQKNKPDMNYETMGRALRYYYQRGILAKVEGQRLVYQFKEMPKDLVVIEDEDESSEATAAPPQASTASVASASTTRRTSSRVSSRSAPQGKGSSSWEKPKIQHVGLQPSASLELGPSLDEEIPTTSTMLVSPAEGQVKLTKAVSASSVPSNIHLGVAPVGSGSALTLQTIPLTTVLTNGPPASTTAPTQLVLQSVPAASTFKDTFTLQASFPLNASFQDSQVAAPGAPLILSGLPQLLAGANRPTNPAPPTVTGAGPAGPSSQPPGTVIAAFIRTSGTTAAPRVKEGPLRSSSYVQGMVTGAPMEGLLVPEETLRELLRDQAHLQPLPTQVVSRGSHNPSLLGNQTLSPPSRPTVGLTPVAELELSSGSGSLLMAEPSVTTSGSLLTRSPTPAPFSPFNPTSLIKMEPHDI
# In short: as §1
# ELK4 = target: T9, ELK4 (Homo sapiens, UniProt P28324-2 1-405); settings: protein: recombinant; tags: N-terminal GST; dsDNA, one strand shown
# T9 sequence: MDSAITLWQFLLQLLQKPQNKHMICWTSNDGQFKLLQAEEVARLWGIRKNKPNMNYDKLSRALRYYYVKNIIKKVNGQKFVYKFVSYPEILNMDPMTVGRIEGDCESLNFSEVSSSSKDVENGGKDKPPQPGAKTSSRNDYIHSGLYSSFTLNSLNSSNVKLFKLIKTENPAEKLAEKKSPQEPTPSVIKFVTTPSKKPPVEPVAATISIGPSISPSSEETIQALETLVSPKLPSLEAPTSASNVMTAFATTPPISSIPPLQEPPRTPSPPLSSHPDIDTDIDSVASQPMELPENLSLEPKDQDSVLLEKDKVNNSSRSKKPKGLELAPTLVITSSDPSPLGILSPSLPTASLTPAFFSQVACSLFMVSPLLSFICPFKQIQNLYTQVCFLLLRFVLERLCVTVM
# In short: as §1
# ETV2 = target: T10, ETV2 (Homo sapiens, UniProt O00321 1-342); settings: protein: recombinant; tags: N-terminal GST; dsDNA, one strand shown
# T10 sequence: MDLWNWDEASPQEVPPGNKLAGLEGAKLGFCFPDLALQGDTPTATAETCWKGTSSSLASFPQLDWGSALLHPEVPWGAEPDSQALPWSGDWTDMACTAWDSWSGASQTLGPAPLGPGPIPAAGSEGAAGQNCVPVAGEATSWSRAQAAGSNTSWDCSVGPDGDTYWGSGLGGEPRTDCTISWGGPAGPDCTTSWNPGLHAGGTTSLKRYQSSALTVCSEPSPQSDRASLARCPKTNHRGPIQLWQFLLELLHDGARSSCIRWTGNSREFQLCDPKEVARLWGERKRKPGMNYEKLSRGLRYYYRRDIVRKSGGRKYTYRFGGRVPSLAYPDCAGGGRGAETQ
# In short: as §1
# ELF3 = target: T11, ELF3 (Homo sapiens, UniProt P78545 1-371); settings: protein: recombinant; tags: N-terminal GST; dsDNA, one strand shown
# T11 sequence: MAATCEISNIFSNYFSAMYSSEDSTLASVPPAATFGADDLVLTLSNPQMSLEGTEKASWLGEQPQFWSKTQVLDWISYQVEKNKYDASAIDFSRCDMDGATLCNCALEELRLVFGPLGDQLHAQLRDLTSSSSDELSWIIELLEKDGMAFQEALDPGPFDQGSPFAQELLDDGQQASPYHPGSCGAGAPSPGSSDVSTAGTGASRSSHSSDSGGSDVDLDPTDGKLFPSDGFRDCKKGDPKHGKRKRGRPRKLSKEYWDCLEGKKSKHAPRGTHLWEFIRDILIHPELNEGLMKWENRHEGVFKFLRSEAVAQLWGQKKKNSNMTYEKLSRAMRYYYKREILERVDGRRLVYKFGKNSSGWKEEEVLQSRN
# In short: as §1
# CRX = CRX (Homo sapiens, UniProt O43186 1-299); settings: protein: recombinant; tags: N-terminal GST; dsDNA, one strand shown
# Chain of CRX (O43186 whole entry): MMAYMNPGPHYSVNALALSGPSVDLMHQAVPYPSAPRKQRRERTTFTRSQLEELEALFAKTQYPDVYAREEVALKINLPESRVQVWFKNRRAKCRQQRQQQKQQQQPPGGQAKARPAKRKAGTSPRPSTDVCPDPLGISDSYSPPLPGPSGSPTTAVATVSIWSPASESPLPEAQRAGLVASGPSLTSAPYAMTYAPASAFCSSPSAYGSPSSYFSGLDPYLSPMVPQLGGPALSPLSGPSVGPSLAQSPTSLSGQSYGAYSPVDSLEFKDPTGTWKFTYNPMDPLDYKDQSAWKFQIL
# In short: as §1
# ETV1 = ETV1 (Homo sapiens, UniProt P50549 1-477); settings: protein: recombinant; tags: N-terminal GST; dsDNA, one strand shown
# Chain of ETV1 (P50549 whole entry): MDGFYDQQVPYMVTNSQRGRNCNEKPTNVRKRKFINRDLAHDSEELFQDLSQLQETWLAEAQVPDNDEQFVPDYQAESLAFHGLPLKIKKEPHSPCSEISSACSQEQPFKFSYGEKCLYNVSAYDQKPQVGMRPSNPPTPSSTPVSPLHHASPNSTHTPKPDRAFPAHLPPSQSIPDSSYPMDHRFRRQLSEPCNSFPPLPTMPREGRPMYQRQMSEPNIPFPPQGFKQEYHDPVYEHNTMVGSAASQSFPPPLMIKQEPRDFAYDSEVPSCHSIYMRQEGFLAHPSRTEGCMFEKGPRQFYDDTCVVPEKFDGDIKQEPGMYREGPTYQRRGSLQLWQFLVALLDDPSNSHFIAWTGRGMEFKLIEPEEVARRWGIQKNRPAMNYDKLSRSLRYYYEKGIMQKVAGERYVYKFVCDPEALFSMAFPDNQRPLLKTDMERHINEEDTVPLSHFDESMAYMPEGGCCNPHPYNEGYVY
# In short: as §1
sequence,measurement,setting,value
ATCCGA,binding signal,FLI1,"1.1 fold enrichment (6-mer frequency, TF over GST control)"
same,binding signal,ELK1,"1.17 fold enrichment (6-mer frequency, TF over GST control)"
same,binding signal,GABPA,"1.2 fold enrichment (6-mer frequency, TF over GST control)"
same,binding signal,ERG,"1.31 fold enrichment (6-mer frequency, TF over GST control)"
same,binding signal,ELF1,"1.15 fold enrichment (6-mer frequency, TF over GST control)"
same,binding signal,EHF,"1.17 fold enrichment (6-mer frequency, TF over GST control)"
same,binding signal,SPI1,"1.08 fold enrichment (6-mer frequency, TF over GST control)"
same,binding signal,SPIB,"1.32 fold enrichment (6-mer frequency, TF over GST control)"
same,binding signal,ELK3,"1.32 fold enrichment (6-mer frequency, TF over GST control)"
same,binding signal,FEV,"1.29 fold enrichment (6-mer frequency, TF over GST control)"
same,binding signal,ETV5,"1.2 fold enrichment (6-mer frequency, TF over GST control)"
same,binding signal,HSF1,"1.56 fold enrichment (6-mer frequency, TF over GST control)"
same,binding signal,SPIC,"1.31 fold enrichment (6-mer frequency, TF over GST control)"
same,binding signal,ELF4,"1.13 fold enrichment (6-mer frequency, TF over GST control)"
same,binding signal,ELK4,"1.18 fold enrichment (6-mer frequency, TF over GST control)"
same,binding signal,ETV2,"1.24 fold enrichment (6-mer frequency, TF over GST control)"
same,binding signal,ELF3,"1.09 fold enrichment (6-mer frequency, TF over GST control)"
same,binding signal,CRX,"2.02 fold enrichment (6-mer frequency, TF over GST control)"
same,binding signal,ETV1,"1.17 fold enrichment (6-mer frequency, TF over GST control)"
